Assay outcomes from PubChem BioAssay.
Rows were chosen to be rich in hits. Some 1.1% of all compounds tested hit in one or more screens of this group.
sEH inhibitor: blocks human soluble epoxide hydrolase activity; recombinant human sEH enzymatic activity assay; inhibition, % at 2 µM; actives 0.34% (n = 91,000); AID 707; in the data active means inhibition above about 80%
Target sequence (P34913 whole entry, looked up): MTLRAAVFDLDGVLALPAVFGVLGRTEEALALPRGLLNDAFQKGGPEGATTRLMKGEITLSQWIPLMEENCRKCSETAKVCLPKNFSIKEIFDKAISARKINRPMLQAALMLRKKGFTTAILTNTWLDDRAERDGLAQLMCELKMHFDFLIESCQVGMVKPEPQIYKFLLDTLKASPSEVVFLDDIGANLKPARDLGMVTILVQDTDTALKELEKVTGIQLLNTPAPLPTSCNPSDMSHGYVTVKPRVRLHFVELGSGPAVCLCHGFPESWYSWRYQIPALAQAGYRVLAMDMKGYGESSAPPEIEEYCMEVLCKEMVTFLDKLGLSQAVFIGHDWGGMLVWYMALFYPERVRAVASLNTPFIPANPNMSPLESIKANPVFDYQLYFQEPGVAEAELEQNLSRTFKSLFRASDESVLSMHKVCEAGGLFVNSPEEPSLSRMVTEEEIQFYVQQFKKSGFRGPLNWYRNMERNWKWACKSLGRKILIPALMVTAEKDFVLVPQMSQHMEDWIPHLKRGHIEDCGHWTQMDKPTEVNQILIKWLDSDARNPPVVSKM
IL1B NFkB pot: enhances IL-1B driven NFkB nuclear translocation. HUVEC IL-1B NFkB p65 nuclear translocation imaging. activation, % at 2 µM. actives 0.3% (n = 94,000);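 active means activation above 40%, about the mean plus 3 SD, also judged a hit on visual image review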;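 further: percent activation is computed from the nuclear over cytoplasmic p65 intensity ratio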
IL1B NFkB inh: blocks IL-1B driven NFkB nuclear translocation in HUVEC cells; inhibition, % at 2 µM; HUVEC IL-1B NFkB p65 nuclear translocation imaging; actives 0.43% (n = 94,000);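 active means inhibition above about 30% together with a positive call from visual inspection of the well image, limit read from the data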;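 further: nuclear over cytoplasmic p65 intensity ratio measured by imaging; 0% = IL-1B stimulated DMSO wells and 100% = unstimulated DMSO wells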
sEH activator: soluble epoxide hydrolase (human) activation | purified human sEH enzymatic activity, activator screen | P34913 | actives 0.04% (n = 91,000) | activation, % at 2 µM; in the data active means activation above about 37%
HUVEC tox IL1B: toxic to HUVEC cells under IL-1B stimulation; HUVEC cell count loss, Hoechst imaging, IL-1B stimulated; cell count reduction, % at 2 µM; actives 0.41% (n = 94,000); AID 845;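 active means cell count reduction more than 3 SD above the screen-wide mean, cut at about 70% in these data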;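 further: normalized per plate to untreated control cells as the no-loss baseline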
Starred values were filed as active, the others as inactive; . = not tested or not shown.

SMILES | sEH inhibitor | IL1B NFkB pot | IL1B NFkB inh | sEH activator | HUVEC tox IL1B
Cc1ccc(C2C(=O)N(C3CCC(C)CC3)CC(=O)N2C2CCCC2)cc1 (centres undefined) | 3 | . | . | -3 | .
COc1ccc(/C=C(\NC(=O)c2ccccc2)C(=O)N/N=C/c2ccncc2)cc1 | -9 | 1 | -2 | 7 | -10
COCCCNC(=O)c1ccccc1SC | -7 | -1 | 1 | 7 | -1
O=C(Nc1nc(=S)ss1)c1ccc(Cl)cc1Cl | 5 | -1 | 1 | -1 | 14
CCNS(=O)(=O)c1cc(OC)ccc1OC | -5 | 38 | -38 | 4 | -103
C=CCNC(=S)NNC(=O)c1cccn(Cc2ccc(Cl)cc2)c1=O | -2 | 4 | -4 | -1 | 84*
CNC(=O)C1CCC(=O)N1Cc1ccccc1Cl (centres undefined) | -7 | 4 | -4 | 6 | 7
Cn1c(=O)c2c(nc(SCC(=O)N3CCc4ccccc43)n2Cc2ccc(F)cc2)n(C)c1=O | 10 | -2 | 2 | -6 | 33
CC(C)CC(=O)NC1(C(F)(F)F)C(=O)N(Cc2ccccc2)C2=C1C(=O)CC(C)(C)C2 (centres undefined) | 3 | -33 | 33* | -3 | -38
Cc1ccc(-c2nn3c(C)nnc3s2)cc1NC(=O)CSc1ccc(Cl)cc1 | 4 | 63* | -63 | -1 | -14
CC(=O)c1cccc(NC(=O)N2CCC(c3nnc(SCC(N)=O)n3C)CC2)c1 | 7 | -2 | 2 | -8 | 21
CCCN(Cc1cc2cccc(C)c2[nH]c1=O)C(=O)c1cccc(OC)c1 | -4 | -95 | 95* | 3 | 92*
O=C(CSc1ccc2ccccc2c1)Nn1cnnc1 | 4 | 50* | -50 | -4 | 7
CCOC(=O)C1=C(C)Nc2nnnn2C1c1ccccc1Cl (centres undefined) | 0 | 46* | -46 | 4 | -31
CC(=O)Oc1cccc(N2C(=O)C3CC=CCC3C2=O)c1 (centres undefined) | -12 | 30 | -30 | 13 | 89*
Cc1cc(Cl)c(OCCCSc2nc(C)cc(=O)[nH]2)c(Br)c1 | -23 | -10 | 10 | 22 | 90*
O=C(Nc1ccc(NC(=O)C2CC2)cn1)c1ccccc1Cl | -6 | -10 | 10 | 7 | 88*
CCCC(C)NS(=O)(=O)c1ccc(OC)c(C)c1 (centres undefined) | -14 | -20 | 20 | 16 | 28
COc1ccc(Nc2nc(N)nc(COc3ccc(OC)cc3)n2)cc1 | -4 | -33 | 33* | 3 | -7
O=C(NCNC(=O)c1ccccc1)c1ccccc1 | -2 | 11 | -11 | 2 | 81*
CC(C)CCNC(=O)NC(=O)Cn1cc(C(F)(F)F)ccc1=O | 9 | 15 | -15 | -10 | 10
CCC(=O)N1CCN(c2cc(C)ccc2C)CC1 | 8 | 4 | -4 | -5 | -35
CC(Oc1ccccc1Cl)c1nnc(N)s1 (centres undefined) | -9 | 1 | -1 | 10 | -4
COc1ccc(N2C(=O)CCC2(C#N)c2ccc(Br)cc2)cc1 (centres undefined) | -23 | 15 | -15 | 20 | -2
O=C/C(=C\Nc1ccc(Cl)cn1)c1nc2ccccc2o1 | -9 | -4 | 4 | 13 | -9
SMILES | sEH inhibitor | IL1B NFkB pot | IL1B NFkB inh | sEH activator | HUVEC tox IL1B
Cn1c(Cn2nnc3ccccc32)nnc1SCC(N)=O | . | -9 | 9 | . | -7
N/C(=N\OC(=O)c1ccc(Cl)cc1)c1nonc1N | 4 | 12 | -12 | -4 | -10
Cn1c(CCNC(=O)c2ccc(Cl)cc2)n[nH]c1=S | -15 | . | . | 15 | .
Cc1cccc(Cn2c(Sc3nc(C)cs3)nc3c2c(=O)[nH]c(=O)n3C)c1 | . | -4 | 4 | . | 2
CCN(CC)C(C(=O)Nc1ccc(C(C)C)cc1)c1ccc2c(c1)OCO2 (centres undefined) | -38 | -14 | 14 | 38* | -7
COn1c(=S)[nH]c2ccccc2c1=O | -5 | -14 | 14 | 9 | -69
CC(c1ccccc1)C1C(C#N)=C(N)OC2=C1C(=O)CCC2 (centres undefined) | -1 | 116* | -116 | 1 | -6
O=C(OCn1ncc(Br)c(Br)c1=O)c1c(F)cccc1F | 6 | -89 | 89* | -4 | 32
O=C(NCCC1=CCCCC1)NC12CC3CC(CC(C3)C1)C2 | 97* | 11 | -11 | -97 | -208
CCCOC(=O)NC(CC)COC(=O)Nc1cccc(C)c1C (centres undefined) | -10 | 4 | -4 | 12 | 8
c1ccc(-c2nnc(SCCC3OCCCO3)o2)cc1 | -16 | 12 | -12 | 15 | -13
O=C(N/N=C\c1ccc(Cl)s1)c1cccs1 | 94* | 17 | -17 | -94 | 9
Cc1cccc(-c2noc(CCC(=O)Nc3ccccc3)n2)c1 | 5 | 10 | -10 | -2 | -11
COc1ccc(C=NCCC2(O)CC(C)N(C)CC2C)cc1 (centres undefined) | 3 | -40 | 40* | -3 | -7
CC(C)n1c(=S)[nH]c2ccccc2c1=O | . | -37 | 36* | . | -3
CCc1cccc(NC(=O)C2CCCC2)c1 | -4 | 6 | -6 | 6 | 20
CCCc1cc(=O)n2c([nH]c3ccccc32)c1C#N | -6 | -36 | 36* | 8 | -17
CCOc1cccc(C2C(C(=O)c3ccc(C)o3)=C(O)C(=O)N2Cc2ccncc2)c1 (centres undefined) | 5 | -31 | 30* | -6 | -8
CCOC(=O)Cn1c(=O)oc2cc(S(=O)(=O)N3CCc4ccccc43)ccc21 | -2 | 8 | -8 | 1 | -35
CCC(C)c1ccc(NC(=O)C2CCN(c3ncccn3)CC2)cc1 (centres undefined) | 99* | 17 | -17 | -99 | -1
O=C(Cc1cccc2ccccc12)N/N=C/c1ccc(Sc2nc3ccccc3s2)o1 | 37 | 5 | -5 | -36 | -36
CCCCNC(=O)CCn1nc(-c2ccccc2)ccc1=O | . | 53* | -53 | . | -4
CN(CC(=O)Nc1ccccc1Br)Cc1nc2ccccc2c(=O)[nH]1 | -6 | 26 | -26 | 9 | -24
COc1ccccc1S(=O)(=O)Cc1ccc(C(=O)NC2CCCCC2)o1 | 46 | 1 | -1 | -45 | 6
CCCOc1cccc(C(=O)Nc2cccnc2)c1 | 10 | 40* | -40 | -10 | -19
CC1=C(C#N)C(c2ccc3ncccc3c2)C(C#N)=C(C)N1 | 6 | -50 | 50* | -3 | -23
Cc1ccccc1CSCCNC(=O)CCSc1ccccc1 | 81* | 7 | -7 | -81 | 2
C=CCNC(=O)c1ccc(C(=O)c2ccccc2)cc1 | 1 | -7 | 7 | 0 | 5
Cc1ccc(NC(=O)C2CCN(C(=O)NC3CCCCC3)CC2)cc1Cl | 27 | -3 | 3 | -28 | -38
CC(C)C(OC(=O)c1nsc(Cl)c1Cl)C(=O)NCc1ccc2c(c1)OCO2 (centres undefined) | 7 | -96 | -5 | -5 | 86*
